# Reference: PubChem BioAssay AID602250 (The Scripps Research Institute Molecular Screening Center, 2012)
# Among all 360,000 compounds or so, about 2,200 (0.61%) were called active.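 How the source made its calls: active means inhibition above a per-plate cutoff, the plate's mean sample inhibition plus 3 SD (cut at about 24% in these data); inactive means the rest.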 For the sample, actives were picked, then their nearest neighbours and some compounds at random.
# Assay: nonselective inhibitors of ATP calcium response in CHO-K1, primary screen, counter-screen for M1 antagonist project, cell-based, Fluo-8 calcium fluorescence, full deck, 1536-well (AID 602250);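 further: 0% = DMSO plus EC80 ATP and 100% = DMSO alone without ATP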
# Conditions: CHO-K1 parental, ATP-induced calcium, Fluo-8 fluorescence; at 3 µM; active compounds read high
row,Compound,inhibition
1,N#CC1(Nc2ccc(-c3ccc(Cl)cc3)cc2)CCCC1,-8.66% (inactive)
2,Cc1ccc(S(=O)(=O)N2CCN(C(=O)c3cccs3)CC2)cc1,-9.88% (inactive)
3,O=S(=O)(Nc1ccccc1)c1ccc(NS(=O)(=O)c2cccs2)cc1,-3.36% (inactive)
4,COc1ccc2cc(C(=O)NCC3CCCO3)[nH]c2c1 (centres undefined),-13.7% (inactive)
5,Cc1ccccc1-c1nc(C#N)c(NCc2ccco2)o1,28.1% (active)
6,CN1OC[C@@H]2CN(C(=O)c3cccnc3)[C@H](c3ccc(N4CCCCC4)cc3)C[C@@H]21,8.63% (inactive)
7,CC(C)Oc1ccc(CC(=O)NNC(=S)Nc2ccc(Br)cc2)cc1,-8.93% (inactive)
8,OC(CN=c1sc2ccccc2n1CC(O)COc1ccccc1)COc1ccccc1 (centres undefined),62.5% (active)
9,O=S(=O)(c1cccc(S(=O)(=O)N2CCC(n3nnc4ccccc43)CC2)c1)N1CCCCC1,25.7% (active)
10,COc1ccc(COCCN2CCN(S(=O)(=O)c3ccccc3)CCC2=O)cc1,-8.23% (inactive)
11,COc1ccc(C(C#N)Nc2ccccc2C)cc1 (centres undefined),-8.31% (inactive)
12,Cc1nn(Cc2ccc(F)cc2)c(C)c1NC(=O)c1noc2c1CCc1ccccc1-2,24.5% (active)
13,COc1ccc(CCNC(=O)Cc2ccc(C)cc2)cc1OC,8.59% (inactive)
14,O=C1CC(c2ccccc2)=NN1c1ccc([N+](=O)[O-])cc1,26.7% (active)
15,Nc1c(N(Cc2ccco2)C(=O)c2cccc(F)c2)c(=O)[nH]c(=O)n1Cc1ccccc1,0.73% (inactive)
16,COc1cccc(CNC(=O)CCC2CCCN(C(=O)c3cc(C)[nH]n3)C2)c1 (centres undefined),-15.8% (inactive)
17,CS(=O)(=O)N1CCc2cc(C(=O)Nc3ccccc3Br)ccc21,25.4% (active)
18,COc1cccc(N2CCN(C(=O)C3CCCN(S(=O)(=O)c4cnc[nH]4)C3)CC2)c1 (centres undefined),2.59% (inactive)
19,CC1CCCCN1S(=O)(=O)CCNC(=O)c1ccccc1 (centres undefined),14.2% (inactive)
20,COCCNC(=O)/C(C#N)=C/c1cccc(OCc2ccccc2)c1,-9.6% (inactive)

row,Compound,inhibition
1,c1ccc2c(c1)OCC(CNc1ncnc3nc[nH]c13)O2 (centres undefined),44.4% (active)
2,COc1ccc(S(=O)(=O)Nc2ccc3oc(C)c(C(C)=O)c3c2)cc1,9.32% (inactive)
3,O=C1C(C=NCC2CCCO2)=C(O)c2ccccc21 (centres undefined),-5.68% (inactive)
4,O=C(Nc1ccc(-c2ccc3nncn3n2)cc1)C1CCCCC1,-5.78% (inactive)
5,COc1ccc(Cl)cc1NC(=O)Cn1nc(-c2ccc(C)cc2)n(C)c1=S,-1.73% (inactive)
6,CC1=CC2=NC(=O)CC(C)(C(=O)N(CC(=O)NC(C)(C)C)Cc3ccccc3)N2C=C1 (centres undefined),-17.9% (inactive)
7,CCOC(=O)[C@H]1[C@H]2COc3ccc(Br)cc3[C@@H]2N2C(=O)CN(C)C(=O)[C@@]12C,-3.65% (inactive)
8,OC(COc1ccccc1)CN1CCN(c2cccc(Cl)c2)CC1 (centres undefined),-14.9% (inactive)
9,CCOC(=O)C1(CCOC)CCN(Cc2cc3ccccc3s2)CC1,-9.7% (inactive)
10,CCN(CC(=O)NC(C)C)C(=O)CCNC(=O)c1ccc(Cl)cc1,-14.6% (inactive)
11,Cc1n[nH]c(=O)c2c(NC(=O)CSc3cc(Cl)ccc3Cl)oc(C)c12,-14.8% (inactive)
12,CCCC(=O)N1CCC1(C)C(=O)Nc1ccc(-n2cncn2)cc1 (centres undefined),-6.21% (inactive)
13,NS(=O)(=O)c1ccc(NC(=O)COC(=O)CCc2c[nH]c3ccccc23)cc1,0.38% (inactive)
14,CC(NC(=O)CNC(=O)Cc1cccc2ccccc12)c1ccc(S(N)(=O)=O)cc1 (centres undefined),4.92% (inactive)
15,N#CC1(Nc2ccc3c4c(cccc24)CC3)CCCCC1,35.7% (active)
16,C#CCNC(=O)C[C@@H]1C[C@@]2(C(=O)OCC)CCCC=C2N(Cc2ccco2)C1=O,-0.85% (inactive)
17,Cc1ccc(OCc2cc(C(=O)N(C)CCn3ccnc3C)no2)cc1C,-1.34% (inactive)
18,CCOc1ccc(C(=O)NCC(=O)N2CCN(c3ccc(C(F)(F)F)cn3)CC2)cc1,31.8% (active)
19,COc1cc(Nc2nc3ccc(Cl)cc3n3cnnc23)cc(OC)c1OC,28.9% (active)
20,CCC(C)(C(=O)Nc1ccccc1C)N(C(=O)CNC(C)=O)c1ccc(C)cc1 (centres undefined),-1.48% (inactive)

row,Compound,inhibition
1,N#Cc1c(N2CCCCC2)nc(N)c2c(N)nc(SCC(=O)O)cc12,-8.03% (inactive)
2,N/C(=N\OC(=O)Cc1ccccc1[N+](=O)[O-])c1ccc(Br)cc1,-3.46% (inactive)
3,Nc1nnc(SCC(=O)Nc2ccc3nc(SCC(=O)Nc4ccccc4)sc3c2)s1,30% (active)
4,COc1ccc(C)c(Cn2c(-c3nonc3N)nc3ccccc32)c1,-35.1% (inactive)
5,CCN(CC)CCN1C(=O)C2C(C(=O)Nc3ccc(Br)cc3)C3C=CC2(O3)C1C(=O)NC1CCCCC1 (centres undefined),-12.1% (inactive)
6,O=C(Nn1cc(C(=O)N2CCN(c3ccccc3F)CC2)c2ccccc2c1=O)c1cnccn1,-2.09% (inactive)
7,CCN(CC)CC(=O)Nc1sc2c(c1C(=O)c1ccccc1C)CCC2,3.09% (inactive)
8,COc1cc(C(=O)NCc2ccc3c(c2)cc(C)n3C)cc(OC)c1OC,19.1% (inactive)
9,c1ccc(CCN2CN=C(Nc3nc4ccccc4o3)NC2)cc1,-10.1% (inactive)
10,CCNC(=O)c1cccc(NC(=O)C2CC(=O)N(CCc3ccccc3)C2)c1 (centres undefined),-8.93% (inactive)
11,CCC(=O)N1CCc2cc(S(=O)(=O)CCC(=O)N3CCN(c4ccccc4F)CC3)ccc21,-5.31% (inactive)
12,Cc1ccc(Sc2cc(N3CCOCC3)nc(-c3ccccc3)n2)cc1,-3.23% (inactive)
13,CCOC(=O)c1cc2occc2n1CC(=O)NC1CCC(C)CC1 (centres undefined),-7.77% (inactive)
14,Nc1ccc2nn(-c3ccc(Cl)cc3)nc2c1,-10.4% (inactive)
15,COc1cc(S(=O)(=O)N2CCOCC2)ccc1NC(=O)COc1ccc(N(C)S(=O)(=O)c2ccc(C)cc2)cc1,-12% (inactive)
16,CC(C)(C)n1nnnc1C(c1ccc2ncccc2c1)N1CCSCC1 (centres undefined),-9.5% (inactive)
17,CCOC(=O)N/N=C1\CC(C)S(=O)(=O)c2ccc(Cl)cc21 (centres undefined),-8.64% (inactive)
18,CCOc1ccccc1NC(=S)NC(=O)CCc1ccccc1,-6.79% (inactive)
19,CCCN(CCc1ccccc1)C1CCc2c(O)cccc2C1 (centres undefined),27.5% (active)
